# Reference: publication PMC4336329 (PLoS ONE, 2015)
# Hit rate of the full screen: of about 310,000 compounds, about 14,000 (4.5%) showed an effect of 50% or more. The effect is printed as a negative number. The sample as a whole holds a higher share of strong results than the screen did.
# Target: human ether-à-go-go-related gene (hERG) potassium channel (human, UniProt Q12809)
# Assay: primary screen, population patch clamp on CHO cells stably expressing hERG; higher = less effect of the substance
# 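Further: peak tail current of the secondary pulse compared with the same well before compound.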
# Sequence of human ether-à-go-go-related gene (hERG) potassium channel (Q12809 whole entry, looked up): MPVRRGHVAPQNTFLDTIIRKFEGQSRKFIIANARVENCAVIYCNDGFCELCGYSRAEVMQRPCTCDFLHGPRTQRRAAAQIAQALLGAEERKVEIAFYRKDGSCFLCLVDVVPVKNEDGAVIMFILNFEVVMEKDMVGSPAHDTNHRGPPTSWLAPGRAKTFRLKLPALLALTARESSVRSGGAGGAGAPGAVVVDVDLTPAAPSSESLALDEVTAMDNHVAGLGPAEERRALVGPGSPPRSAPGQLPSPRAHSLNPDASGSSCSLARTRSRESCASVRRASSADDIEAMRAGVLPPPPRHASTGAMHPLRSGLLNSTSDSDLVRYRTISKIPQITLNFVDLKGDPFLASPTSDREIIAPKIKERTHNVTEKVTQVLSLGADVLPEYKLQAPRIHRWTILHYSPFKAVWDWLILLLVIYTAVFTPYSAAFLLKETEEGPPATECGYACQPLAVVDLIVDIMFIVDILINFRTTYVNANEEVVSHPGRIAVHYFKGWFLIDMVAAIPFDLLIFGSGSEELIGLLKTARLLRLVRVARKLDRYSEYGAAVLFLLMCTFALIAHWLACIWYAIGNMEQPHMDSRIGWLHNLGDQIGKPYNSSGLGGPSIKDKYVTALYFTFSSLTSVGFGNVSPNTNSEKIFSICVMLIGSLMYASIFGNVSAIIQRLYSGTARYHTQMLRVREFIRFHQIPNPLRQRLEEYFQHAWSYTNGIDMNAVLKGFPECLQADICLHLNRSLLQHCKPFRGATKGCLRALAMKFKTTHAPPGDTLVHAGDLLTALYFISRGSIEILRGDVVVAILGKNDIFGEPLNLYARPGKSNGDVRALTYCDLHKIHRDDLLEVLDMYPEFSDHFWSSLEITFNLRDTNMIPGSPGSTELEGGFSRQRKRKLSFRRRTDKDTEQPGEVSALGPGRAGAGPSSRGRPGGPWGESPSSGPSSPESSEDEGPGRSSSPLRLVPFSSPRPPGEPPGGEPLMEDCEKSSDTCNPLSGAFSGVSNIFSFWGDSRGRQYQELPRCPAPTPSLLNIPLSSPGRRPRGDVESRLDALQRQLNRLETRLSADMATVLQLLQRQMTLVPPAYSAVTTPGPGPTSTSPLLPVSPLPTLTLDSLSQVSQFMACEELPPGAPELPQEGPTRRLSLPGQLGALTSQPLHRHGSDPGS
row,SMILES,"hERG current change (%, negative = inhibition) at 10uM [%]"
1,Cc1cccc(C)c1NC(=O)C1(N(Cc2ccco2)C(=O)CC2NC(=O)NC2=O)CCCCC1 (stereo not shown),7.25
2,COc1ccc(-c2cc(=[NH+]c3ccccc3)c3cc(C)ccc3o2)cc1.[O-][Cl+3]([O-])([O-])[O-],24.8
3,O=C(N/N=C/c1cccc(O)c1)C(=O)N1CCCCCC1,24.6
4,COc1ccc(N2CCN(CC(O)COC(c3ccc(F)cc3)c3ccc(F)cc3)CC2)cc1.O=C(O)C(=O)O (stereo not shown),-81.6
5,CCCCCCCN1C/C=C\C(c2ccc(OC)cc2)N(Cc2ccc(F)cc2)C(=O)[C@H]1Cc1ccccc1 (stereo partly shown),8.55
6,COc1ccc(C(=O)NCc2nnc(SCC(=O)Nc3cccc(OC)c3)o2)cc1,-1.25
7,COCCn1c(Cc2ccccc2)nnc1SCC(=O)N(C)C,14.3
8,CC1CCC(C(C)C)C(OCC(O)CN2CCCC(C)C2)C1.Cl (stereo not shown),-31.6
9,COc1ccc(OCC(=O)NNC(=O)C2CCN(c3ncnc4sc(C)c(C)c34)CC2)cc1,-52.5
10,O=C(c1ccccc1)N1CCN(CC(O)COc2ccc(Br)cc2)CC1 (stereo not shown),-64.9
11,OCC1(Cc2cccc(F)c2)CCN(Cc2cccc3nccnc23)CC1,-59.8
12,COc1ccc(S(=O)(=O)NCC(c2cccnc2)N2CCN(c3ccccc3)CC2)cc1C (stereo not shown),-79.2
13,Cc1ccc2c(c1)N(CC(=O)N1CCCC1)C(=O)C(C)O2 (stereo not shown),19.4
14,CCC1=NN(C(=O)Cc2ccc(OC)cc2)C(O)(C(F)(F)F)C1 (stereo not shown),-6.51
15,CCC(=O)N1CCN(c2ccccc2NC(=O)Cc2ccc(Cl)cc2)CC1,-68.6
16,CCO[C@H]1OC(C(=O)Nc2ccccc2)=C[C@@H](c2coc3ccccc3c2=O)[C@@H]1CCCO,-28.5
17,Cc1cc(C)c(C#N)c(SCc2ccccc2C)n1,17.7
18,Cn1c(CN2CCCCC2)nc2cc(NS(=O)(=O)c3ccc(F)cc3)ccc21,-54.2
19,COc1ccc(/C=N/OCC(=O)N2CC3(C)CC2CC(C)(C)C3)cc1 (stereo not shown),-56
20,CCOC(=O)C1CCCCN1Cc1cn[nH]c1-c1ccc(F)cc1F (stereo not shown),1.06
21,c1ccc2c(c1)CCN(Cc1nnnn1Cc1ccc3c(c1)OCO3)C2,-3.1
22,Cc1noc(C)c1COc1ccc(C(=O)Nc2ncccc2O)cc1,11.5
23,O=C(c1ccc([N+](=O)[O-])cc1)N1CCN(C(=O)c2cccnc2)CC1,-15.7
24,O=C(CSc1nnc(SCc2ccc(Cl)cc2)s1)c1ccc2c(c1)OCO2,9.81
25,C[C@@H](NC(=O)c1[nH]cnc1C(=O)Nc1nccs1)c1ccccc1,-3.32
26,Nc1ccc(Oc2ccc(Br)cc2)cc1,-4.61
27,Cc1c(CC(=O)N2CCN(C(=O)C3COc4ccccc4O3)CC2)c(=O)oc2cc(O)ccc12 (stereo not shown),-44.7
28,O=C(CCN1C(=O)c2ccccc2C1=O)N1CCCCCC1,0.431
